Measurements taken from PubChem BioAssay (Tox21).
Results filed as inconclusive are left out. Active and inactive are the calls of the source. Unless noted, calls follow the shape of the dose curve; as a rule, active = well fitted curve in the direction sought with a large enough effect in the repeat runs; inconclusive = weak or mixed curves; inactive = no such curve, though single readings can be large; an effect the other way counts as inactive or inconclusive.

Tests used:
[1] = A CellTox Green Cytotoxicity Assay to monitor cytotoxicity in HepG2 cells - 8 hour (AID 1224890); also: nearly all actives have a fitted effect of over 45% in size
In short: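 Cytotoxicity was tracked as dead-cell DNA fluorescence in HepG2 cells treated with test compounds at 37 C; each time-point value comes from one kinetic series spanning 0, 8, 16, 24, 32 and 40 h.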

[2] = qHTS assay to identify small molecule antagonists of the estrogen receptor alpha (ER-alpha) signaling pathway using the BG1 cell line in the presence of 0.1 nM 17-beta-estradiol - cell viability counter screen (AID 1259241); also: nearly all actives have a fitted effect of over 40% in size
In short: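 VM7Luc4E2 cells (endogenous ER-alpha, 4×ERE-luciferase), hormone-starved 5 days in charcoal-stripped FBS, were treated with compounds plus 0.1 nM 17beta-estradiol for 22 hr at 37C; viability read in same wells as CellTiter-Fluor live-cell protease fluorescence.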

[3] = qHTS assay to identify small molecule antagonists of the androgen receptor (AR) signaling pathway using the MDA cell line in the presence of 0.5 nM R1881 - cell viability counter screen (AID 1259242); also: nearly all actives have a fitted effect of over 45% in size
In short: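 Cells seeded at 3,000/well and allowed 5 hr at 37C, 0% CO2 before compound transfer and R1881 (0.5 nM final) addition; 16 hr later, live-cell protease fluorescence indicated cytotoxicity.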

[4] = qHTS assay to identify small molecule phospholipidosis (PLD) inducers (AID 1259344; active = well fitted curve in the direction sought with a large enough effect; an effect the other way counts as inactive or inconclusive)
In short: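 Read-out is LipidTOX Red fluorescence (ex 595/em 615) imaged in HepG2 cells after 24 h compound exposure at 37 C, with Hoechst nuclear counterstain (ex 352/em 461) allowing per-cell normalisation.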

[5] = qHTS assay to identify small molecule HDAC inhibitors (AID 1259364);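 also: wild-type HCT-116 cells with endogenous class I/II HDAC activity; top concentration of the series differs between compounds; nearly all actives have a fitted effect of over 45% in size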
In short: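 HCT-116 wt cells, 1,500/well, overnight attach. Compounds (DMSO) 2 h, 37 °C. HDAC-Glo I/II, 30 min RT. Luminescence.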

[6] = qHTS assay to identify small molecule HDAC inhibitors - cell viability counter screen (AID 1259365); also: series mostly up to about 92 µM; nearly all actives have a fitted effect of over 50% in size
In short: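 Wild-type HCT-116 cells were seeded at 1,500 per well, incubated overnight at 37 C, then exposed to compounds in DMSO for 2hr. Viability was read by CellTiter-Glo luminescence after 30min at room temperature.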

[7] = qHTS assay to identify small molecule antagonists of the sonic hedgehog signaling (Shh) pathway - cell viability counter screen (AID 1259367); also: nearly all actives have a fitted effect of over 55% in size
In short: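 Fluorescence read-out (CellTiter-Fluor, 1 hr at 37C) taken after 23 hr compound treatment of 3T3 Gli1-Luc cells stimulated with conditioned medium. Cells were seeded at 2,000 per well and pre-incubated 4 hr.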

[8] = qHTS assay to identify small molecule agonists of the sonic hedgehog signaling (Shh) pathway (AID 1259368; calls by dose curve; also: series mostly up to about 92 µM; nearly all actives have a fitted effect of over 15% in size)
In short: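 Following a 24 hr incubation with DMSO-dissolved compounds at 37 C, 5% CO2, Gli1-Luc NIH/3T3-derived cells received luciferase reagent for 30 min at room temperature prior to luminescence measurement.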

[9] = qHTS assay to identify small molecule antagonists of the sonic hedgehog signaling (Shh) pathway (AID 1259369; calls by dose curve; also: nearly all actives have a fitted effect of over 45% in size)
In short: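 Read-out is luminescence from a firefly luciferase gene controlled by the Gli1 response element, in 3T3Gli1-Luc cells pre-incubated 4hr then exposed to compounds and conditioned medium for 24hr.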

[10] = target: Estrogen receptor beta (Homo sapiens) (UniProt Q92731); assay: qHTS assay to identify small molecule agonists of the estrogen receptor beta (ER-beta) signaling pathway (AID 1259377; active = well fitted activation curve with a large enough effect in the signal ratio in the repeat runs, not every such curve was filed as active; the % refers to the signal ratio)
Chain of Estrogen receptor beta (Homo sapiens) (Q92731 whole entry, looked up): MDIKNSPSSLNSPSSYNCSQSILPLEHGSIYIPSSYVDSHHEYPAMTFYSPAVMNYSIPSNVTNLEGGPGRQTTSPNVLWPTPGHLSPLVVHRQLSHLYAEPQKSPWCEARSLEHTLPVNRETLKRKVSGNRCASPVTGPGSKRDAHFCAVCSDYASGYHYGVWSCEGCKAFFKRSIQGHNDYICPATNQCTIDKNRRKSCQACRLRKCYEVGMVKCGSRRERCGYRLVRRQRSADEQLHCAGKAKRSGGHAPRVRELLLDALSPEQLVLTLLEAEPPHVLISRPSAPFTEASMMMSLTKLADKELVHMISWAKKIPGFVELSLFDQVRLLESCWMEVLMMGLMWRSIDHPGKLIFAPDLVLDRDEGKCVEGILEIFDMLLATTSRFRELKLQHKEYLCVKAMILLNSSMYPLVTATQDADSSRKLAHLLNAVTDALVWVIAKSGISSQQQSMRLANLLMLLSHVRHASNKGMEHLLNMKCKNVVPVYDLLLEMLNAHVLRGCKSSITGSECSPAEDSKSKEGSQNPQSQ
In short: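 ER-beta-UAS-bla HEK293T (GripTite) cells carrying a UAS-driven beta-lactamase reporter, in medium with 2% charcoal-stripped FBS, were exposed to compounds for 16 hr at 37C; LiveBLAzer B/G FRET substrate was then added and fluorescence read after 2 hours at room temperature.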

[11] = target: Estrogen receptor beta (Homo sapiens) (UniProt Q92731); assay: qHTS assay to identify small molecule antagonists of the estrogen receptor beta (ER-beta) signaling pathway (AID 1259378; active = well fitted inhibition curve with a large enough effect in the signal ratio in the repeat runs, not every such curve was filed as active; the % refers to the signal ratio)
In short: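 ER-beta-UAS-bla HEK293T cells in 2% charcoal-stripped FBS medium treated with compound plus 1nM final 17-beta-estradiol for 16 hr at 37C. Beta-lactamase reporter read by FRET substrate fluorescence after 2 hours at room temperature.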

[12] = qHTS assay to identify small molecule agonists of the androgen receptor (AR) signaling pathway in the presence of an antagonist - cell viability counter screen (AID 1259379);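 also: MDA-kb2 human breast cancer cells carrying an MMTV luciferase reporter; series mostly up to about 92 µM; nearly all actives have a fitted effect of over 25% in size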
In short: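 Each compound was tested at 15 concentrations on MDA-kb2 cells in the presence of 3.0uM nilutamide. Viability was measured by CellTiter-Fluor fluorescence after a 16 hr incubation at 37C in a CO2-free atmosphere.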

[13] = qHTS assay to identify small molecule agonists of the estrogen receptor beta (ER-beta) signaling pathway - cell viability counter screen (AID 1259380); also: nearly all actives have a fitted effect of over 30% in size
In short: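 Compounds dissolved in DMSO were pin-transferred onto ER-beta-UAS-bla HEK293T cells that had settled 6 hr, and exposure ran 16 hr at 37C. Following the reporter read, CellTiter-Glo luminescence after 30 min at room temperature indicated cytotoxicity.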

[14] = qHTS assay to identify small molecule antagonists of the estrogen receptor beta (ER-beta) signaling pathway - cell viability counter screen (AID 1259382); also: series mostly up to about 92 µM; nearly all actives have a fitted effect of over 55% in size
In short: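 CellTiter-Glo ATP luminescence measured after the LiveBLAzer read in the same wells; ER-beta-UAS-bla HEK293T cells, 16 hr compound treatment with 1nM 17-beta-estradiol agonist at 37C, 5% CO2.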

[15] = qHTS assay to identify small molecule agonists or antagonists of the thyroid stimulating hormone receptor (TSHR) signaling pathway - wild type cell line counter screen (AID 1259384; calls by dose curve)
In short: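 Wild-type Hek293 cells, 800/well, 18 h at 37C, then compound with Ro20-1724 for 30 min RT. cAMP by HTRF (cAMP-d2/anti-cAMP cryptate), 1 h RT, fluorescence read. 15 concentrations, triplicates.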

[16] = target: Estrogen receptor (Homo sapiens) (UniProt P03372); assay: qHTS assay to identify small molecule antagonists of the estrogen receptor alpha (ER-alpha) signaling pathway using the BG1 cell line in the presence of 0.1 nM 17-beta-estradiol (AID 1259244); also: nearly all actives have a fitted effect of over 50% in size
Chain of Estrogen receptor (Homo sapiens) (P03372 whole entry, looked up): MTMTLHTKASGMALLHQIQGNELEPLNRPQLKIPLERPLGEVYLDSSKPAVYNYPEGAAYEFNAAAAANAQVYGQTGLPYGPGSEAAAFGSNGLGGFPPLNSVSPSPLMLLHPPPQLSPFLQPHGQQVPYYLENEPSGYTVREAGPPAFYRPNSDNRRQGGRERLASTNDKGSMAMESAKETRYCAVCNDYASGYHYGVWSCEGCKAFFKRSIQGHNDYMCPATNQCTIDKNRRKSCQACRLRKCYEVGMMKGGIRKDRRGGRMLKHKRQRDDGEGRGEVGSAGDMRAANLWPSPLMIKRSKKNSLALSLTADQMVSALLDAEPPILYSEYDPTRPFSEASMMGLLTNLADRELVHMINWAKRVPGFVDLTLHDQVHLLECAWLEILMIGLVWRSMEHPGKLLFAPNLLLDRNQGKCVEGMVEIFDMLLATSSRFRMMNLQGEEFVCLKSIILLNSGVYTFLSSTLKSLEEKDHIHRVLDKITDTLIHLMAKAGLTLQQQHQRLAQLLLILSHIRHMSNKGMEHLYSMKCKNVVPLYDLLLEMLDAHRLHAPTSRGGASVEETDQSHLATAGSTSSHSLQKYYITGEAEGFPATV
In short: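 Luciferase signal from VM7Luc4E2 ERE-reporter cells, co-dosed with test compound and 0.1 nM final 17beta-estradiol for 22 h, read with ONE-Glo.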

[17] = target: Estrogen receptor (Homo sapiens) (UniProt P03372); assay: qHTS assay to identify small molecule agonists of the estrogen receptor alpha (ER-alpha) signaling pathway in the presence of an antagonist (AID 1259383; calls by dose curve; also: top concentration of the series differs between compounds; nearly all actives have a fitted effect of over 15% in size)
In short: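 Luminescent ERE-luciferase reporter, VM7Luc4E2 cells (endogenous ER-alpha); 10.0nM ICI-182,780 final; 15-point compound titration; 22hr at 37C; ONE-Glo, 30min RT.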

[18] = target: Androgen receptor (Homo sapiens) (UniProt P10275); assay: qHTS assay to identify small molecule antagonists of the androgen receptor (AR) signaling pathway using the MDA cell line in the presence of 0.5 nM R1881 (AID 1259243); also: nearly all actives have a fitted effect of over 50% in size
Chain of Androgen receptor (Homo sapiens) (P10275 whole entry, looked up): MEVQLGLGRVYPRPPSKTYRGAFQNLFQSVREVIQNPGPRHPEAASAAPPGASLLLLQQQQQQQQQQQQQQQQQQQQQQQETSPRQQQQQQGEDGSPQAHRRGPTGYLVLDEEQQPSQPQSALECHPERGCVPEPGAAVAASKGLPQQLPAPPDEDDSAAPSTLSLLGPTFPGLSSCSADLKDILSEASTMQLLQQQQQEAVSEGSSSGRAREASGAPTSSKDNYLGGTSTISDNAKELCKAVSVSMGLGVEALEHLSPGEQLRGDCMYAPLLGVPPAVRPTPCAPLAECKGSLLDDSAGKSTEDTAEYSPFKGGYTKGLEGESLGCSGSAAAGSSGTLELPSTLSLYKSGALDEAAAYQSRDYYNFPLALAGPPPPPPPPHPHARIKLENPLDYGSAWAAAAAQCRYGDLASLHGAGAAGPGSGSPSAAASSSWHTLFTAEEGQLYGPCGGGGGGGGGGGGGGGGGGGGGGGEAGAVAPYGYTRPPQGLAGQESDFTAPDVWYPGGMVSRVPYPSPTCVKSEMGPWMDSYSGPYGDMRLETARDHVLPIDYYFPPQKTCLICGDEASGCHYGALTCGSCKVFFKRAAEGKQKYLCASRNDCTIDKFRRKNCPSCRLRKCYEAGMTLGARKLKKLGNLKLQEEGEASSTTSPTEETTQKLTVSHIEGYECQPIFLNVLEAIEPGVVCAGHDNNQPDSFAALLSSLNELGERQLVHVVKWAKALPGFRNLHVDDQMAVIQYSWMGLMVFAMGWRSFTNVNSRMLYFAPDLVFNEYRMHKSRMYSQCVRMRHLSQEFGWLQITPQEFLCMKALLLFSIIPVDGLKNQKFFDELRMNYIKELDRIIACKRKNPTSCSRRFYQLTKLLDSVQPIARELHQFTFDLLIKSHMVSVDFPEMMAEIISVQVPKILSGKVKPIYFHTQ
In short: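 Luminescence from an AR/GR-responsive MMTV-luciferase construct in MDA-kb2 breast carcinoma cells, read 30 min after ONE-Glo, following 16 hr co-treatment with compounds and 0.5 nM R1881.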

[19] = target: Androgen receptor (Homo sapiens) (UniProt P10275); assay: qHTS assay to identify small molecule agonists of the androgen receptor (AR) signaling pathway in the presence of an antagonist (AID 1259381; calls by dose curve; also: nearly all actives have a fitted effect of over 15% in size)
In short: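 Plated MDA-kb2 cells (3,000/well) were pre-incubated 5hr, given nilutamide (3.0uM final) or buffer, then dosed with compounds in DMSO at 15 concentrations. Luciferase activity was quantified by luminescence after 16hr at 37C.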

[20] = qHTS assay to identify small molecule agonists of the sonic hedgehog signaling (Shh) pathway - cell viability counter screen (AID 1259366); also: nearly all actives have a fitted effect of over 50% in size
In short: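 NIH/3T3-derived 3T3 Gli1-Luc cells (stable Gli1-responsive firefly luciferase reporter) were seeded, rested 4 hr at 37 C/5% CO2, then exposed to compounds in DMSO for 24 hr; viability was read by CellTiter-Fluor fluorescence in the same wells.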

Measured: Potency

CNC[C@H](O)c1cccc(O)c1
not listed: [16] | [17] | [18] | [19] | [20]
inactive: all other assays above

CCCNC(=O)NS(=O)(=O)c1ccc(Cl)cc1
not listed: [14] | [18] | [19] | [20]
inactive: all other assays above

Cc1ccc(C)c(OCCCC(C)(C)C(=O)O)c1
not listed: [14] | [20]
inactive: all other assays above

NNC(=O)c1ccncc1
not listed: [14] | [18] | [19]
inactive: all other assays above

C/C=C/c1ccc(OC)cc1
not listed: [16] | [17] | [18] | [19]
inactive: all other assays above

CC(O)CN(CCN(CC(C)O)CC(C)O)CC(C)O (centres undefined)
not listed: [16] | [17] | [18] | [19] | [20]
inactive: all other assays above

CC(O)C(=O)O (centres undefined)
not listed: [10] | [11] | [14] | [18] | [19] | [20]
inactive: all other assays above

O=S(=O)(O)NC1CCCCC1
not listed: [10] | [11] | [14] | [16] | [17] | [18] | [19]
inactive: all other assays above
